Bioassay records deposited in PubChem BioAssay by several laboratories.
ABHD5 PLIN5 PPI: ABHD5-PLIN5 protein interaction inhibition; 0.78% of 360,000 active; inhibition, % at 4 µM; Q00G26+Q8WTS1; AID 602281; Split G. princeps luciferase complementation, luminescence, 4 h;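 active = inhibition above the mean inhibition across every tested compound plus 3 SD, cut at about 22% in these data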;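 also: 0% = DMSO only wells and the 100% control is not disclosed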
Target sequence (Q00G26 whole entry, looked up): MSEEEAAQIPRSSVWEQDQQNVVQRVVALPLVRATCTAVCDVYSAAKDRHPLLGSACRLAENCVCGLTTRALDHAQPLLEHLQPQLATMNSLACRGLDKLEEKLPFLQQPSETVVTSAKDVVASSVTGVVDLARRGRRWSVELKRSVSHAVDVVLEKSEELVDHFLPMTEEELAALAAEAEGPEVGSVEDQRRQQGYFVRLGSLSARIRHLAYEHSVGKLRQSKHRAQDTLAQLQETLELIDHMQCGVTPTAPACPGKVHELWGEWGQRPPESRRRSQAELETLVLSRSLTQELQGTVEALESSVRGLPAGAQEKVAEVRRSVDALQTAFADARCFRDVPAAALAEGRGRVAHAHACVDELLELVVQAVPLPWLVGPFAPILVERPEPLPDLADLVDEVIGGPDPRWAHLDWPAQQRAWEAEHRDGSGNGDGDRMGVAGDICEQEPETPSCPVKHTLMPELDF
Target sequence (Q8WTS1 whole entry, looked up): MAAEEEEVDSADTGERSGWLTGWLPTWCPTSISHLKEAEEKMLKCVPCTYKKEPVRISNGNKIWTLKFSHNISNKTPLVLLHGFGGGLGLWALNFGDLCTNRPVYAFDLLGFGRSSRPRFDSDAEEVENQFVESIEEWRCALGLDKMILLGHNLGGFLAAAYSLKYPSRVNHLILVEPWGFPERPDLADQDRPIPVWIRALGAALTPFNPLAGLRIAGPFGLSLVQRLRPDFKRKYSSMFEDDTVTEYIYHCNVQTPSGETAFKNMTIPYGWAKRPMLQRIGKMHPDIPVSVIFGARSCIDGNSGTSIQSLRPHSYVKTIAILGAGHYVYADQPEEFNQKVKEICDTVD
HTR2A ag: mouse HTR2A agonism via beta-arrestin recruitment; P35363; CHO-K1 mHTR2A beta-arrestin complementation, luminescence; percent of 30 µM serotonin response; activation, % at 7.6 µM; AID 624169; 0.66% of 360,000 active;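 active = activation above a run cutoff, the mean activation of all tested compounds plus 3 SD, cut at about 14% in these data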;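 also: 0% = plate median of compound wells and 100% = 30 µM serotonin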
Granule exo inh: lytic granule exocytosis inhibition | AID 651702 | inhibition, % at 10 µM | 0.66% of 360,000 active | TALL-104 LAMP-1 surface exposure, flow cytometry; cells stimulated with thapsigargin and PMA;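 active = inhibition above about 55%, limit read from the data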
Beta2AR agonist: agonists of human beta-2 adrenergic receptor inducing internalization; P07550; Am2.2-beta2AR cells, FAP receptor internalization, flow cytometry; response, % (no concentration beside the values); 0.43% of 340,000 active; AID 504454;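 active = response above a set limit, near 3 SD of response in nonfluorescent compounds, cut at about 42% in these data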
NTR1 agonist: NTR1 (human) agonism; activation, % at 20 µM; 0.17% of 330,000 active; P30989; AID 493036; NTR1-U2OS beta-arrestin-GFP spot imaging, agonist mode;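 active = activation at or above 40% of the spot to cytoplasm intensity ratio, with at least 20 cells analyzed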;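 also: 0% = DMSO without peptide and 100% = 100 nM NTR1 peptide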
ABHD5-PLIN5 conf: confirmation of human ABHD5-PLIN5 interaction inhibitors. biochemical ABHD5-PLIN5 interaction, luminescence. 67% of 2,200 active. inhibition, % at 4 µM. AID 651612. shares compounds with ABHD5 PLIN5 PPI; in the data active = inhibition above about 23%;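 also: 0% = DMSO vehicle wells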
HNF4 split-luc: HNF4 split-luciferase signal hit, counter-screen. shares compounds with ABHD5 PLIN5 PPI. HNF4 dimerization, luminescence, biochemical. inhibition, % at 4 µM. 77% of 2,200 active;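 active = mean inhibition across replicate wells exceeding the computed hit threshold, cut at about 13% in these data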;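 also: light from luciferase halves that rejoin when HNF4 fusion proteins dimerize; 0% = DMSO only wells and the 100% control is not given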
Numbers without * were called inactive; . = not tested or not shown. Rows were chosen to be rich in hits. Some 2.3% of all compounds tested hit in one or more screens of this group.

SMILES	ABHD5 PLIN5 PPI	HTR2A ag	Granule exo inh	Beta2AR agonist	NTR1 agonist	ABHD5-PLIN5 conf	HNF4 split-luc
CCCn1c(C)cc(C(=O)COC(=O)c2ccc[nH]c2=O)c1C	10.5	-0.1	-1.0	7.0	-0.1	.	.
Cc1ccc(S(=O)(=O)N2[C@@H](c3cccc(Cl)c3)C(C(=O)O)=CC[C@H]2c2cccs2)cc1	3.3	7.5	-1.8	-1.4	1.0	.	.
COc1ccc(/C=C2\CCCCC2=O)cc1	-8.4	-2.2	-7.8	-1.6	0.2	.	.
Cc1ccc(/C=[N+](\[O-])c2ccccc2C)o1	23.1*	5.6	3.8	3.4	-0.7	2.4	10.7
Cc1ccc(CCC(=O)Nc2ccc(C)c(C)c2)o1	2.0	-7.7	-1.7	3.4	0.7	.	.
COc1ccc(NC(=S)N2CCN(Cc3ccco3)CC2)c(OC)c1	23.5*	2.4	-3.6	3.0	0.0	3.4	13.6*
COc1ccccc1N1C(=O)c2cccnc2C1=O	-7.1	4.2	-1.6	-2.4	4.8	.	.
COc1cc(NC(=O)c2cc([N+](=O)[O-])ccc2NC(=O)CN2CCN(c3ccccn3)CC2)cc(OC)c1	-2.2	-6.1	8.4	21.9	10.6	.	.
COc1cc2c(cc1OC)CN(c1ccc(F)cc1[N+](=O)[O-])CC2	-8.0	2.7	-8.5	-6.8	1.0	.	.
C=CCn1c(SCC(=O)Nc2cccc(S(=O)(=O)N(C)c3ccccc3)c2)nnc1C1CC1	-5.2	-0.1	2.7	-2.8	1.3	.	.
CN1C/C(=C\c2ccc(N3CCOCC3)cc2)C(=O)/C(=C/c2ccc(N3CCOCC3)cc2)C1	29.8*	-1.9	1.6	14.4	0.4	53.2*	42.0*
Cn1c(=O)[nH]c(=O)c2c1nc([N+](=O)[O-])n2Cc1ccccc1	24.3*	-5.5	12.2	66.8*	10.6	61.8*	59.0*
Cc1ccc(CNC(=O)c2ccc(NC(=O)C3=CSCCO3)cc2)cc1	6.2	1.2	-4.7	4.0	-0.8	.	.
Cc1ccc(NC(=O)C2CCN(C(=O)c3ccc(F)cc3)CC2)nc1	-3.9	-8.5	-7.1	-3.4	-0.2	.	.
O=C1C=CC(=O)N1c1ccc2c(c1)C(NC(=O)C(F)(F)F)c1ccccc1-2 (configuration not stated)	34.5*	2.8	-11.9	22.2	.	56.4*	98.9*
COc1ccc2oc(=O)c(-c3nnc(NCc4ccco4)s3)cc2c1	59.7*	3.3	-2.2	5.2	2.8	21.2	43.2*
CS(=O)(=O)c1nc(-c2ccccc2)cc(C(F)(F)F)n1	63.3*	-3.4	74.4*	39.7	-2.2	87.7*	104.2*
COc1ccc([C@H]2C[C@@H](n3cc(C4CC4)nn3)[C@H](O)CN2CC2CCCCC2)cc1	-9.4	-2.8	-0.2	.	.	.	.
C=CS(=O)(=O)c1sc(Cl)c(N2CCOCC2)c1[N+](=O)[O-]	43.3*	2.9	0.5	33.2	.	100.3*	110.6*
O=C(Nc1cccc(-c2cccc(Cl)c2)c1)C1CCN(Cc2ccc(CO)o2)CC1	27.0*	-15.9	5.0	16.8	4.7	10.4	-1.0
CCOc1ccc(Cl)cc1-c1cc(C(=O)Nc2ccc(Br)cc2)[nH]n1	3.1	-3.0	5.8	.	.	.	.
Cc1nnc(N2CCCC(C(=O)NCc3ccccc3F)C2)c2nn(-c3ccccc3)c(C)c12 (configuration not stated)	-5.0	4.8	2.4	-5.7	7.7	.	.
CCCn1c(NC(=O)CCS(=O)(=O)c2ccc(C)cc2)nc2ccccc21	-4.0	-0.1	2.1	8.6	0.6	.	.
COc1ccc(N2CCN(CCC(N)=O)CC2)cc1	2.7	-0.5	-1.0	1.6	-0.9	.	.
Cc1sc2ncn(CC(=O)NCc3ccco3)c(=O)c2c1-c1ccc(F)cc1	28.7*	1.3	-3.3	-0.1	-0.2	55.9*	61.7*
SMILES	ABHD5 PLIN5 PPI	HTR2A ag	Granule exo inh	Beta2AR agonist	NTR1 agonist	ABHD5-PLIN5 conf	HNF4 split-luc
C[C@H](NC(=O)N1CCn2c1nc1ccccc12)C(=O)NCC1CCCO1 (some centres not stated)	-8.1	-3.6	8.0	-5.4	-0.2	.	.
CN(C)CCOc1ccccc1Cc1ccccc1	34.6*	-12.6	4.3	-1.3	1.0	73.4*	25.0*
O=C(CNC(=O)c1ccco1)NCC(=O)OCC(=O)c1ccc(Cl)c([N+](=O)[O-])c1	8.4	-11.8	15.5	1.5	-0.7	.	.
NS(=O)(=O)c1c(Sc2ccccc2C(=O)O)ccc2ccccc12	-2.2	2.2	0.4	2.2	4.4	.	.
O=C(CN1C(=O)NC2(CCCC2)C1=O)N1CCN(c2ccccc2O)CC1	-1.3	0.5	0.4	-0.6	0.0	.	.
CCCCCc1c2c(cc(O)c1C(=O)O)OC(=O)c1c(cc(OC)cc1C(=O)CCCC)O2	0.9	10.3	2.6	-1.7	38.4	.	.
CN1C(C(=O)NCc2ccccc2)CC2Cn3c(nc4cc5ccccc5cc43)C21 (configuration not stated)	1.5	-1.0	-1.8	-2.7	4.1	.	.
Cc1ccc2[nH]c(=O)c(CN(Cc3ccco3)S(=O)(=O)c3c(C)ccc4nsnc34)cc2c1	24.8*	10.6	0.9	13.1	8.2	32.6*	43.0*
Cc1ccc(C(=O)/C=C/C(=O)O)cc1	93.4*	3.5	50.2	5.0	0.6	95.3*	105.9*
CCOc1cc(/C=C2\CCC/C(=C\c3cc(Cl)c(O)c(OCC)c3)C2=O)cc(Cl)c1O	55.3*	-11.2	81.8*	-19.8	31.9	68.2*	47.6*
O=C(c1ccccc1NS(=O)(=O)c1ccc([N+](=O)[O-])cc1[N+](=O)[O-])N1O[C@@H]2C=C[C@H]1C2	27.2*	0.1	-2.0	2.2	2.5	48.7*	74.0*
O=C(O)C1CCCCC1C(=O)Nc1cc(C(F)(F)F)ccc1Cl (configuration not stated)	1.6	2.0	-1.0	-1.5	-0.3	.	.
O=C(O)c1cccc(-n2sc3ccccc3c2=O)c1	109.3*	-2.5	0.7	-0.5	2.3	97.3*	119.5*
COC(=O)[C@@]12C[C@@H](CC(=O)NCC3CCCCC3)C(=O)N(Cc3ccccc3)C1=CCC(C)(C)C2	-0.2	-4.1	11.2	.	.	.	.
CCOC(=O)C(=Cc1cc(=O)c(OC)co1)C(=O)OCC	24.2*	6.6	27.8	15.3	.	76.4*	89.6*
O=C(CC(Nc1ccccc1Cl)C(=O)O)c1ccccc1 (configuration not stated)	82.6*	-1.1	32.2	12.8	-0.1	29.1*	96.6*
CN(C)c1ccc2cc(S(=O)(=O)O)cc(O)c2c1	26.5*	6.7	3.8	-4.2	.	9.3	12.7*
Cc1ccc(C2C(C#N)=C(N)Oc3cc(N)ccc32)cc1 (configuration not stated)	1.9	-1.3	-20.9	8.6	0.7	.	.
CCn1c(SCC(=O)N/N=C/C=C/c2ccco2)nnc1-c1ccccc1	30.6*	3.4	-1.0	-5.4	-0.8	24.0*	44.4*
CC(C)(C)c1ccc(C(=O)CC(Sc2ccc(Cl)cc2)C(=O)O)cc1 (configuration not stated)	85.5*	-8.2	51.5	6.5	14.1	54.4*	97.5*
Cc1ccc(SC(CC(=O)c2ccc(F)cc2)C(=O)O)cc1 (configuration not stated)	84.4*	6.3	17.8	-12.0	-1.1	24.3*	70.3*
COCCN1CCCC(CNCc2cn(C)nc2-c2ccc(Oc3ccccc3)cc2)C1 (configuration not stated)	11.1	5.3	53.7	10.3	-0.9	.	.
